# IL-2 act: qHTS of IL-2 Activators; IL-2 activation reporter assay, cell-based qHTS; stimulated with anti-CD3/CD4/CD28 beads; in transgenic mouse T cells; activation, % (series mostly up to about 46 µM); hit rate 0.065% among 360,000; in the data active means activation above about 50%; inconclusive means mostly about 30% to 49%; further: 0% is about no effect
#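 Unstimulated transgenic mouse T cells, 750 per well, received compound and, after 60 minutes, anti-CD3/anti-CD4 bead plus anti-CD28 stimulation. EGFP and DsRed were quantified after 18 hours.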
# uPA surface inh: qHTS for Inhibitors of Cell Surface uPA Generation; cell surface uPA generation assay, qHTS; Potency, µM (top dose mostly 38.3 µM), inactives show at the highest dose activity change, negative = inhibition, hits mostly inhibitors; hit rate 0.31% among 330,000; active means well fitted inhibition curve with a large enough effect; inconclusive means small, poorly fitted or top-dose-only effect; inactive means no such curve, though single readings can be large or run the other way; tested in mouse RAW 264.7 cells; further: potency means the concentration at half of the fitted maximal effect; on the % scale 0 is the no-effect control and ±100 the full control effect; nearly all actives have a fitted effect of over 55% in size
# 12-LOX inh: Primary qHTS assay for inhibitors of human arachidonate 12S-lipoxygenase (ALOX12): Round 2; Polyunsaturated fatty acid lipoxygenase ALOX12 (Homo sapiens), P18054; purified 12hLO, xylenol orange hydroperoxide absorbance; Potency, µM (top dose mostly 108 µM), for the others: at the highest dose activity change, negative = inhibition, usual class: inhibitors; hit rate 1.1% among 580,000; further: potency means the concentration at half of the fitted maximal effect; on the % scale 0 is the no-effect control and ±100 the full control effect
# Target sequence (P18054 whole entry, looked up): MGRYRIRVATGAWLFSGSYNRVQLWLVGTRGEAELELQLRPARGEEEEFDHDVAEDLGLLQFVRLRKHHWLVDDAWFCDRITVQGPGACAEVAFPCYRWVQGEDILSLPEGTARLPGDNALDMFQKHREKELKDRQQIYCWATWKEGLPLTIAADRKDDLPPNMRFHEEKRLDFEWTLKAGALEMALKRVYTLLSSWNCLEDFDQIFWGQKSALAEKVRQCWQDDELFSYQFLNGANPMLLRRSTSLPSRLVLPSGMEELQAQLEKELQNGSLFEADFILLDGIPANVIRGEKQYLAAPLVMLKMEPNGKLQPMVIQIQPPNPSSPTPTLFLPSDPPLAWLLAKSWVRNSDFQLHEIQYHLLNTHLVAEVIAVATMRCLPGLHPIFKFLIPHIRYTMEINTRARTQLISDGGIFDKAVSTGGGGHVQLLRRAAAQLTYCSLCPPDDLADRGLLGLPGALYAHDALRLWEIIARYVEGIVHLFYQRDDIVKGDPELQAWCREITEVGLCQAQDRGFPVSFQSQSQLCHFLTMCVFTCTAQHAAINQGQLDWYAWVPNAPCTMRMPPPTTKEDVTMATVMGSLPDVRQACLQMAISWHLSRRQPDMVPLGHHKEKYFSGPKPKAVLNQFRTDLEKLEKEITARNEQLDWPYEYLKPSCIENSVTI
#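 Purified human 12hLO (150 nM final) in 25 mM Hepes, 0.01% Triton X-100, pH 7.0 was preincubated 15 min at room temperature with compound. Then 40 uM arachidonic acid was added, 30 min. Hydroperoxide was read by Fe-XO absorbance ratio 573/405 nm.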
# Nrf2 ARE act: qHTS of Nrf2 Activators. AREc32 ARE-luciferase reporter (MCF7-derived line), luminescence, 24 h. Potency, µM (titrated, usually from 46.1 µM), without a hit: at the top dose activation, most hits filed as activators. hit rate 0.31% among 410,000; further: potency means the concentration at half of the fitted maximal effect; % of control where 0% means no effect; nearly all actives have a fitted effect of over 65% in size
#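 For detection, Steady-Glo was added and plates sat 30 min at RT; before that, AREc32_Fluc cells grown overnight in OPTI-MEM/5% FBS had been treated with 23 nL compound for 24 hr at 37 deg C.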
# a7 integrin act: qHTS for Activators of Integrin-Mediated Alleviation for Muscular Dystrophy. AID 624291, 2012. hit rate 0.064% among 350,000. alpha7betagal myoblasts, beta-gal FDG fluorescence, 48 h. Potency, µM (top dose mostly 38.3 µM), for the others: at the highest dose activation, hits mostly activators;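 further: potency means the concentration at half of the fitted maximal effect; 100% = response of the positive control SU9516; nearly all actives have a fitted effect of over 60% in size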
#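 Alpha7betagal+/- myoblasts (passage 13) were plated 16-24 hr, then exposed to compounds (1:260 dilution of DMSO stock) for 48 hours at 37C. After MPER lysis, β-galactosidase reporter activity was read as FDG fluorescence (ex 480/em 540) after 30 minutes.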
# Starred values were filed as active, the others as inactive; ? = inconclusive; . = no result shown; ! = a repeat was not active; [ ] = remark or other dose. An excerpt weighted towards active compounds, which were near 1.5% of everything screened. Unless noted, the call rests on the fitted dose curve; in most records, active means well fitted curve in the direction sought with a large enough effect; inconclusive means small, poorly fitted or top-dose-only effect, or another doubt; inactive means no such curve, though single readings can be large; an effect the other way counts as inactive or inconclusive.
SMILES,IL-2 act,uPA surface inh,12-LOX inh,Nrf2 ARE act,a7 integrin act
CC1Sc2ccc(C(=O)Nc3nc(-c4ccc(F)cc4)cs3)cc2NC1=O (configuration not stated),.,.,11.2%,.,.
CC(C)(C)C(=O)N1CCN(c2ccc(NC(=O)c3ccc([N+](=O)[O-])o3)cc2)CC1,-0.4,-11.1%,-12.4%,?,-66.4%
CC1C(=O)Nc2ccc(-c3csc(NC4CCCC4)n3)cc21 (configuration not stated),.,.,15.8µM*,.,.
CCc1nnc(NS(=O)(=O)c2ccc(N/C=C(\C=O)c3nc4cc(Cl)ccc4o3)cc2)s1,-0.9,1.1%,8.91µM*,?,-0.9%
COc1ccc(/C=C2/C(=O)ON=C2C)cc1Cl,-0.6,-0.2%,7.94µM*,-0.2%,9.9%
CCn1c(COc2ccc(Cl)cc2C)n[nH]c1=S,.,.,14.1µM*,.,.
Cc1nn(-c2ccc(C(C)C)cc2)c(C)c1[C@@H]1C=C[C@@H](NCc2ccccc2)C1,.,.,3.0%[176 µM],.,.
CC(Sc1cccc2cccnc12)C(=O)NC(=O)NC(C)(C)C (configuration not stated),.,.,12.6µM*,.,.
O=C(Nc1ccc(N2CCCCC2)cc1)c1ccc([N+](=O)[O-])o1,-4.4,-3.4%,-18.8%,?,-41.8%
Cc1nn(Cc2n[nH]c(=S)n2Cc2ccccc2)c(C)c1Cl,-0.1,3.9%,44.7µM*,-0.5%,18.5%
c1ccc(CC(CCNCc2ccco2)c2ccco2)cc1 (configuration not stated),.,.,-2.7%,.,.
C=CCOc1ccc(CN(C)CC(=O)NC(=O)NCc2cccs2)cc1,.,.,-32.4%,.,.
NC(=O)C1CCCN(CCNc2cc(-c3ccccc3)nc3ccnn23)C1 (configuration not stated),.,.,87.0%,.,.
O=C(c1cc(-c2cccc(C(F)(F)F)c2)c2nncn2n1)N1CCN(c2ncccn2)CC1,.,.,2.5%[6.33 µM],.,.
Cc1occc1C(=O)Nc1nccs1,-0.3,-3.5%,?,2.4%,24.1%
Cc1ccccc1C(=O)NC1CCCC(C(F)(F)F)C1 (configuration not stated),.,.,3.4%,.,.
COc1ccc(/C=C/C(=O)c2ccc(-c3ccccc3)cc2)cc1,.,.,-6.2%,.,.
Cc1nc([C@@H]2CN(Cc3ccccc3)C[C@H]2C(N)=O)n[nH]1,.,.,45.9%,.,.
CC(=O)N1C(=O)/C(=C2\SC(=S)N(c3c(C)n(C)n(-c4ccccc4)c3=O)C2=O)c2ccccc21,0.5,-2.1%,?,7.0%,8.4%
O=C(Cc1cccs1)NCCS(=O)(=O)N1CCN(c2ccccc2F)CC1,-1.1,3.16µM*,-0.4%,0.3%,-18.9%
COc1ccccc1N1CCN(S(=O)(=O)CCNC(=O)c2cc(OC)c(OC)c(OC)c2)CC1,0.8,12.6µM*,62.4%,-0.8%,-51.4%
COCc1cc(C)nc(SCC(=O)c2ccc(O)c(O)c2)c1C#N,-0.5,.,0.891µM*,-0.3%,-17.4%
COc1ccccc1C(=O)Nc1ccc2oc(-c3ccccc3C)cc(=O)c2c1,.,.,-2.6%,.,.
O=C(CCl)N=c1sccn1Cc1cccc2ccccc12,-0.7,0.224µM*,-21.2%,-3.2%,-22.2%
CCOc1ccc(S(=O)(=O)[C@H]2CS(=O)(=O)C[C@@H]2N2CCC(C(=O)OC)CC2)cc1,.,.,-25.6%,.,.
SMILES,IL-2 act,uPA surface inh,12-LOX inh,Nrf2 ARE act,a7 integrin act
Cc1ccc2c(C)c(C(=O)Nc3ccc4c(c3)N(C)C(=O)CO4)oc2c1,.,.,-21.4%,.,.
CSc1ccc(/C=N/Nc2ccc(F)cc2)cc1,.,.,1.26µM*,.,.
COc1ccc(NC(=O)c2cc(C)no2)cc1,-1.8,0.2%,12.6µM*,0.7%,-5.5%
O=C(O)CC(NC(=O)c1ccc(-c2ccc(F)cc2)s1)C(=O)O (configuration not stated),.,.,7.2%,.,.
N#C/C(=C\c1ccc([N+](=O)[O-])o1)C(=O)Nc1ccc(F)cc1,2.6,-1.2%,44.7µM*,10.2%,-66.5%
CNC(=O)NC(=O)CN(C)C(C)c1cccs1 (configuration not stated),.,.,0.0%,.,.
COC1CCN(C(=O)c2ccnc(-c3nnc4ccc(Nc5ccccc5)nn34)c2)CC1,.,.,48.3%[176 µM],.,.
